The record followed here is PubChem BioAssay (NCATS).

Records with an inconclusive call do not appear. A number with no mark means an inactive call. Calls of active or inactive are those of the source. Calls follow the shape of the dose curve; as a rule, active = well fitted curve in the direction sought with a large enough effect; inconclusive = small, poorly fitted or top-dose-only effect, or another doubt; inactive = no such curve, though single readings can be large; an effect the other way counts as inactive or inconclusive.

Assay [1] can be described thus: Drug repurposing screens with cells derived from glioblastoma tumor samples (AID 1345199). Also: nearly all actives have a fitted effect of over 40% in size. Also: potency is read from the fitted curve at half-maximal effect. Particulars: GBM patient neurospheres viability, ATP luminescence, 48 h. An outline of the steps:
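Four patient lines of CD133+ GBM neurospheres were screened at several concentrations; hits were retested in those lines plus three slower-growing GBM lines, using 48-hour treatment and ATP-based viability.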

The subject of the next assay is Es-2. In words: Primary qHTS to identify gynecologic anti-cancer compounds using libraries of approved drugs and bioactive compounds (AID 1345084). Also: nearly all actives have a fitted effect of over 55% in size. Particulars: Gynecologic cancer cell panel viability, ATPlite luminescence, 48 h; series mostly up to 57.5 µM. The procedure, abridged: (§1)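 In this quantitative HTS, cell killing is estimated from loss of ATP-dependent luciferase light. Cells see five compound concentrations over a 48 h exposure.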

Another assay concerns Hek293T. The assay is described as above. Particulars: Gynecologic cancer cell panel viability, ATPlite luminescence, 48 h, control line for the selectivity index; series mostly up to 57.5 µM. An outline of the steps: as §1
A general note: ATP-based viability assays read luminescence as a measure of living cells.

For another assay, the system named is JEG-3. Described as above. Particulars: Gynecologic cancer cell panel viability, ATPlite luminescence, 48 h; series mostly up to 57.5 µM. An outline of the steps:
as §1

In another assay the test system is PA-1. Described as above. Conditions: Gynecologic cancer cell panel viability, ATPlite luminescence, 48 h; series mostly up to 57.5 µM. An outline of the steps:
as §1

The next assay concerns SKOV3. Described as above. Particulars: Gynecologic cancer cell panel viability, ATPlite luminescence, 48 h; series mostly up to 57.5 µM. An outline of the steps:
as §1

A further assay concerns Tov-21-G. The assay is described as above. Conditions: Gynecologic cancer cell panel viability, ATPlite luminescence, 48 h; series mostly up to 57.5 µM. An outline of the steps:
as §1

In the next assay the test system is Tov112D. The description is as above. Conditions: Gynecologic cancer cell panel viability, ATPlite luminescence, 48 h; series mostly up to 57.5 µM. An outline of the steps: as §1
Setting [2] is: at 45.9 µM (top of the series), tumour line D.
Where [3] appears, read: at 46.1 µM (top of the series), tumour line C.
[4] abbreviates: at 45.9 µM (top of the series), tumour line B.
% is scaled to controls: 0 for no effect and ±100 for the full control effect.

Regarding `Nc1ccn([C@@H]2O[C@H](CO)[C@@H](O)C2O)c(=O)n1` (some centres not stated), the activity, negative = cell killing in assay [1] (setting [2]) was -14.9%; in assay [1] (setting [3]), -25.6%. For the same compound, the Potency in assay [1] (tumour line A) was 7.08 µM (active).
For `CCOC(=O)C1=C[C@@H](OC(CC)CC)[C@H](NC(C)=O)[C@@H](N)C1`, the activity, negative = cell killing was -10.4% in assay [1] (setting [4]), -1.97% in assay [1] (setting [2]) and 5.2% in assay [1] (setting [3]).
Take `CCCCCCCCCCCCCCCCCCCCCCO`: the activity, negative = cell killing in assay [1] (setting [4]) was -4.68%; in assay [1] (setting [2]), 1.13%; in assay [1] (at 46 µM (top of the series), tumour line A) it was -31.4%; in assay [1] (setting [3]), 4.25%.
With `CNC[C@@H](O)[C@@H](O)[C@H](O)[C@H](O)CO`, the activity, negative = cell killing in assay [1] (setting [4]) was 0.477%; in assay [1] (setting [2]), -17.4%; in assay [1] (setting [3]) it was -4.13%.
For `O=C(O)c1cccnc1Nc1cccc(C(F)(F)F)c1`, the Potency result in the assay on Es-2, in the assay on Hek293T, in the assay on JEG-3, in the assay with PA-1, in the assay on SKOV3 and in the assay with Tov-21-G was “inactive” throughout. Also, the Potency entry with Tov112D is “inactive”. In addition, the figures for the activity, negative = cell killing in assay [1] (setting [4]) and in assay [1] (setting [2]) were -15.9% and -4.12%, respectively.
